# PTHR1 ag = activates the human parathyroid hormone receptor PTHR1; Q03431; HEK293 GP2 PTHR1 cells, GloSensor cAMP luminescence, 1 h; Potency, µM (titrated, usually from 115 µM), actives largely listed as activators; 0.075% of 410,000 active; AID 743266; further: nearly all actives have a fitted effect of over 55% in size
#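 HEK-293-derived GP2 cells expressing PTHR1 and a GloSensor cAMP reporter, 3,000/well, plated overnight, given luciferin plus IBMX (each 0.5 mM as added) for 1 h at 37 °C, then compound for 1 h at 37 °C. Luminescence was read after 15 min at room temperature.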
# IDH1 R132H inh = human IDH1 R132H inhibition | Potency, µM (highest dose often 76.6 µM), hits mostly inhibitors | O75874 | IDH1-R132H enzyme, NADPH consumption, diaphorase/resazurin fluorescence | 0.093% of 390,000 active; further: nearly all actives have a fitted effect of over 65% in size
#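 IDH1-R132H (0.5 ug/mL) preincubated 30 min with compound, then NADPH (0.016 mM) and alpha-KG (2 mM) added; 80 min at RT, pH 7.5. Remaining NADPH coupled via diaphorase/resazurin to fluorescence (540/590 nm); concentration-response curves normalized to no-enzyme control.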
# GLP-1R agonist = activates the human GLP-1 receptor; P43220; HEK293 GLP-1R CRE-luciferase, luminescence, 4-6 h; cells express a hypersensitive GLP-1R form; Potency, µM (highest dose often 45.6 µM), hits mostly activators; 0.007% of 380,000 active; AID 624172
# Target sequence (P43220 whole entry, looked up): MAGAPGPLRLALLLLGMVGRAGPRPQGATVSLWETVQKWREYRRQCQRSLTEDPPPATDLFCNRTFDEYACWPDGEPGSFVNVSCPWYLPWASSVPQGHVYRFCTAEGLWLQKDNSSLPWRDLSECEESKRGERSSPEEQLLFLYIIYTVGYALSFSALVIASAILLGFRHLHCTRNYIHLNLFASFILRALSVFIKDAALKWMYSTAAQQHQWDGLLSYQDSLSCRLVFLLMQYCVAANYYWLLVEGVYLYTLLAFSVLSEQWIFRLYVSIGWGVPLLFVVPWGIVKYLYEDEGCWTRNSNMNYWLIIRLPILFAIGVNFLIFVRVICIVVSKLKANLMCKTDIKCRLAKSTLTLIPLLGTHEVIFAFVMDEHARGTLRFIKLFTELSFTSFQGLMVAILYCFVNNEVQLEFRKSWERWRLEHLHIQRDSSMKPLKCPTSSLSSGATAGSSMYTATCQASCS
# GLP1R inv ag = inverse agonists of human GLP-1 receptor | P43220 | Potency, µM (top dose mostly 38.3 µM), usual class: inhibitors | AID 624417 | HEK293 GLP-1R CRE-luciferase, luminescence, 24 h; GLP-1R form is constitutively active | 1.6% of 410,000 active; further: nearly all actives have a fitted effect of over 55% in size
#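 Luminescence readout: a drop in cAMP-driven luciferase signal flags inverse agonism at a constitutively active GLP-1R stably expressed in HEK293. Compound exposure lasted 24 hr at 37 deg C, 5% CO2.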
# LDHA block = blocks human lactate dehydrogenase A; activity change, % (values are at about 110 or 230 µM); purified LDHA, NADH/diaphorase-resazurin fluorescence; active compounds read low; P00338; 0.15% of 480,000 active; in the data active means activity change below about -30%; inconclusive means mostly about -25% to -30%
#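 Resorufin fluorescence (ex540/em590), read at 0 and 20 min after diaphorase/resazurin addition, reports the NADH left after a 5 min room-temperature reaction of 2 nM human LDH5 with 0.06 mM NADH and 0.2 mM pyruvate.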
# HEK293 tox = cytotoxicity in counter-screen for GLP-1R inverse agonists | HEK293 cAMP-luciferase reporter cells, luminescence, 24 h | Potency, µM (titrated, usually from 38.3 µM), usual class: inhibitors | 0.13% of 410,000 active | AID 624418;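 further: loss of luciferase light is scored as toxicity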
#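 MLSMR compounds, 24 hr on cells at 37 deg C/5% CO2; luminescence after luciferase reagent (12 min RT). Inhibition counted as the undesired cytotoxic outcome.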
# Resorufin autofl = autofluorescence interference, mutant IDH1 hit counter-screen; shares compounds with IDH1 R132H inh; Resorufin detection reagent fluorescence interference, cell-free; inhibition of signal, % at 51.2 µM; 750 tested, under 10 active; AID 623980
# IDH1 WT = wild-type IDH1 (human) inhibition counterscreen. shares compounds with IDH1 R132H inh. WT IDH1 enzyme, NADPH diaphorase/resazurin fluorescence. Potency, µM (top dose mostly 115 µM), usual class: inhibitors. 9% of 750 active. AID 623995; further: nearly all actives have a fitted effect of over 55% in size
# IDH1 R132H conf = inhibits human mutant IDH1 enzyme in cherrypick confirmation; AID 624002; 83% of 750 active; IDH1 R132H enzyme, NADPH diaphorase/resazurin fluorescence; Potency, µM (top dose mostly 76.6 µM), actives largely listed as inhibitors; shares compounds with IDH1 R132H inh; further: nearly all actives have a fitted effect of over 50% in size
# Numbers stand for hits; - = inactive; ? = inconclusive; . = no result given; ! = a repeat was not active. Hits are enriched below; roughly 1.7% of the tested compounds scored in any of these assays. Unless noted, the call rests on the fitted dose curve; in most records, active means well fitted curve in the direction sought with a large enough effect; inconclusive means small, poorly fitted or top-dose-only effect, or another doubt; inactive means no such curve, though single readings can be large; an effect the other way counts as inactive or inconclusive.
SMILES,PTHR1 ag,IDH1 R132H inh,GLP-1R agonist,GLP1R inv ag,LDHA block,HEK293 tox,Resorufin autofl,IDH1 WT,IDH1 R132H conf
CCN(CC)c1ccc(/C=N/NC(=O)Cc2nnc(NC(=O)Nc3ccccc3)s2)cc1,-,4.1µM,-,?,-,-,-,-,6.3µM
S=C(Nc1cccc2ccccc12)NC1CCCCC1,-,?,-,?,-,?,-,?,-
CC(C)(C)c1ccc(OCC(=O)Nc2onc3c2CCCC3)cc1,.,.,.,.,-,.,.,.,.
Cc1sc2nc(NCCO)n3nc(-c4ccco4)nc3c2c1C,.,.,.,.,-,.,.,.,.
Cc1cc(NS(=O)(=O)c2ccc(NS(=O)(=O)c3ccc(CC(C)C)cc3)cc2)nc(C)n1,-,18µM,-,-,-,-,-,-,16µM
N#Cc1nc(-c2ccccc2F)oc1NCc1ccc2c(c1)OCO2,.,.,.,.,-,.,.,.,.
COc1cc(/C=N/Nc2ccccc2)ccc1OC(=O)c1cccs1,-,-,-,?,-,-,.,.,.
CCOC(=O)c1cc2c(ccn2C)n1CC(=O)N(Cc1ccccc1)c1ccccc1,-,-,-,13µM,-,-,.,.,.
CCOC(=O)c1c(C)c(C)n(Cc2cccs2)c1NC(=O)CN(CC)CC(=O)NC(C)(C)C,.,.,.,.,-,.,.,.,.
Cc1cc(C)n(-c2nc(N(c3ccccc3)c3ccccc3)nc(-n3nc(C)cc3C)n2)n1,-,?,-,?,-,-,-,-,10µM
COCc1cc(C)nc2sc(C(=O)NN)c(-n3cccc3)c12,-,-,-,-,-,-,.,.,.
CCn1c(=O)c2cc(C(=O)NCCc3cccc(C)c3)sc2c2ccccc21,-,-,-,-,-,-,.,.,.
NC(=O)CCN1CCN(S(=O)(=O)c2cc(F)ccc2F)CC1,.,.,.,.,-,.,.,.,.
COc1ccc(C2=Nn3c(nnc3-c3ccccc3OC)SC2)cc1OCC1CC1,-,.,3.98µM,.,-,.,-,-,44.7µM
CCc1ccc(C2c3c(-c4cc(C)ccc4O)n[nH]c3C(=O)N2Cc2cccnc2)cc1 (stereo unspecified),-,28µM,.,-,-,-,-,-,16µM
Nc1sc(Cc2ccccc2)cc1C(=O)c1c(-c2ccccc2)[nH]c2ccccc12,-,.,.,5.6µM,-,?,.,.,.
Cc1ccccc1C(=O)NC1CCCC1,.,.,.,.,-,.,.,.,.
CCOc1ccccc1CN1CCN(CC2CC2)CC1CCO (stereo unspecified),-,-,-,-,-,-,.,.,.
O=C(Nc1ccccc1)C1CCN(c2nc3ccccc3o2)CC1,.,.,.,.,-,.,.,.,.
COc1ccc(CN(C(=O)Cc2c[nH]c3ccccc23)C(C(=O)NC2CCCCC2)c2ccc(C)o2)cc1 (stereo unspecified),-,-,-,?,-,-,.,.,.
CCOC(=O)c1nc2ccccc2nc1NCCc1ccc(C)cc1,.,.,.,.,-,.,.,.,.
CC(NC(=O)/C(C#N)=C/c1ccc(OCC(=O)O)cc1)c1ccccc1 (stereo unspecified),-,-,-,-,-,-,.,.,.
COc1ccc(CN(Cc2nc3ccccc3c(=O)[nH]2)C(=O)NC2CCCCC2)cc1,-,?,-,-,-,-,-,-,28µM
COc1cccc(CNC(=O)CN2C(=O)N(c3ccc(C(C)C)cc3)S(=O)(=O)c3ccccc32)c1,.,.,.,.,-,.,.,.,.
Cc1cc(C)cc(NC(=O)c2cc(S(=O)(=O)NCCC3=CCCCC3)ccc2F)c1,-,-,.,?,-,-,.,.,.
SMILES,PTHR1 ag,IDH1 R132H inh,GLP-1R agonist,GLP1R inv ag,LDHA block,HEK293 tox,Resorufin autofl,IDH1 WT,IDH1 R132H conf
Cc1cccc(N=C2Sc3nc4c(C)c(C)ccc4cc3CN2CCN2CCOCC2)c1,-,?,-,-,-,-,-,-,11µM
Cc1cc(F)ccc1S(=O)(=O)Nc1nc2ccccc2nc1Cl,-,-,-,?,-,-,.,.,.
O=C(COc1ccccc1Cl)Nc1cccc(-c2nnc(-c3ccco3)o2)c1,.,.,.,.,-,.,.,.,.
COc1ccc(C)cc1-n1c(-c2ccc(Cl)cc2)cc2c1CC(C)(C)CC2=O,-,?,.,-,-,-,-,-,14µM
N#CC1C(=O)NC(c2ccccc2)=CC1c1ccccc1 (stereo unspecified),-,52µM,-,-,?,-,-,-,45µM
COc1ccc(NS(=O)(=O)c2ccc(NC(=S)NC(=O)/C=C/c3ccccc3)cc2)nn1,-,?,-,-,-,-,-,?,25µM
O=C(O)c1cccc(-n2cccc2/C=C2/NC(=O)N(c3cccc(Cl)c3)C2=O)c1,-,-,-,-,-30.1!,-,.,.,.
CCOc1ccc(C2c3c(-c4cc(C)ccc4O)n[nH]c3C(=O)N2Cc2cccnc2)cc1OCC (stereo unspecified),-,?,.,-,-,-,-,-,35µM
Cc1ccc(NC(=O)CSC2=C(C#N)C(c3ccco3)C3=C(CC(C)(C)CC3=O)N2)cc1 (stereo unspecified),-,52.1µM,-,?,-,-,-,-,28.2µM
Cc1cccc(C)c1NC(=O)CSc1nc2nc(C)c(Br)cc2[nH]1,.,.,.,.,-,.,.,.,.
CCC(=O)NC(=S)Nc1cccc(Cl)c1N1CCCC1,-,-,-,5.6µM,-,?,.,.,.
N#Cc1c2c(c(Nc3ccccc3)n3c1nc1ccccc13)CCC2,-,-,-,-,-,-,.,.,.
COc1cc(OC)c(NC(=O)c2ccc3c(SCC(=O)O)c4c(nc3c2)CCCC4)cc1Cl,-,?,-,-,-,-,-,-,28.2µM

# High-throughput results (PubChem BioAssay)
